This note sets out measurements from PubChem BioAssay (NCI).

Structures are written as SMILES. Compounds without any hit were thinned out: in the full panel of roughly 79,000, 15% have a hit. Active and inactive are the calls of the source. Rule as the data show it: active = growth inhibition above about 70%; inactive = the rest.

The nature of one test: NCI Yeast Anticancer Drug Screen. Data for the mgt1 strain (AID 153). To be noted: S. cerevisiae mgt1 mutant growth inhibition; at 11.0 µM; hits give high values. In short, it runs like this: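 Growth inhibition relative to vehicle controls was scored for the mgt1 yeast strain after compound exposure.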
As for `CCCc1cc(C(=O)OCC)cc(CCC)c1O`, the growth inhibition was -9% (inactive).
As to `CC(C)[N+]([O-])(CCCNc1c2ccccc2nc2cccc([N+](=O)[O-])c12)C(C)C`, the growth inhibition was 24% (inactive).
For `COc1cc2c3c(cccc3c1)C(=O)N(CCN(C)C)C2=O`, the growth inhibition is -32% (inactive).
Regarding `NC(=O)NN=C(CS)CS`, the growth inhibition was 2% (inactive).
The same measure, in the same setting: for `Cc1ccc(NC(=O)/C(Cl)=C(\Cl)C(=O)O)cc1C` the value was 22% (inactive).
Regarding `CCN(CC)CC[n+]1ccc2c(C)c3[nH]c4ccc(O)cc4c3c(C)c2c1`, the growth inhibition is 0% (inactive).
On to `CC(CC(C)(C)[N+](C)(C)C)[N+](C)(C)C` (stereo not drawn), for which the growth inhibition was 2% (inactive).
In the case of `COc1ccc(OC)c2cc3ccccc3cc12`, the growth inhibition was 15% (inactive).
With `Nc1ncncc1C(C1=C(O)COC1=O)C1=C(O)COC1=O`, the growth inhibition was -6% (inactive).
As for `CSC1=NNC(SC)=NN1`, the growth inhibition was 12% (inactive).
Regarding `Cc1c(Cl)ccc2c1S(=O)(=O)c1cccc(Cl)c1-2`, the growth inhibition is 9% (inactive).
Consider `[O-][n+]1c2ccc(O)cc2nc2ccc(Cl)cc21`, for which the growth inhibition is 34% (inactive).
On the same count and under the same terms, with `COc1ccc2ccc3ccccc3c2c1C=O` the figure was -7% (inactive); with `Nc1ccc2c(c1)C(=O)c1cccc(N)c1C2=O`, 21% (inactive).
On the same count and under the same terms, with `O=C(c1ccc(Cl)cc1Cl)C(Cl)Cl` the figure was -13% (inactive); with `COc1cc(C(=O)/C=C/c2ccccc2O)ccc1O`, 98% (active); with `O=Cc1cccc2ccc3ccccc3c12`, -3% (inactive).
Regarding `O=C(Nc1ccc(Cl)cc1)OCC#CCCl`, the growth inhibition is 98% (active).
For the compound `Cn1ccnc1Oc1ccc(Cl)cc1`, the growth inhibition was 0% (inactive).
As for `c1ccc2c(c1)C(=NCCCN1CCCCCC1)c1cccn1-2`, the growth inhibition is -1% (inactive).
In the case of `C/C(=N\O)C1CC2C=C(C#N)C1N(Cc1ccccc1)C2` (stereo not drawn), the growth inhibition was -5% (inactive).
The same measure, in the same setting: with `O=[N+]([O-])C(=C(Sc1ccccc1)Sc1ccccc1)C(Cl)=C(Cl)Cl` the figure was 44% (inactive); with `CCCCCCCCCC/C=C\C(=O)O`, -22% (inactive); with `COc1ccc(N=C2C(=O)Nc3ccc(Br)cc32)cc1`, -5% (inactive).
For the compound `COc1ccccc1C(=O)OCC1CCCN2CCCCC12` (stereo not drawn), the growth inhibition is 73% (active).
As to `CC(C)(Br)C(=O)/C=C/c1ccc(Cl)c(Cl)c1`, the growth inhibition was -1% (inactive).
As for `Nc1ccccc1CC(O)C(=O)O` (stereo not drawn), the growth inhibition is 14% (inactive).
As for `CC(=O)N/N=C/C(C)(C)C(C)(C)/C=N/NC(C)=O`, the growth inhibition is -4% (inactive).
Regarding `CN(C)c1nc2sc3c(c2c(=O)o1)CCCC3`, the growth inhibition was 0% (inactive).
Consider `CC(C)OC(=O)Oc1ccccc1OC(=O)OC(C)C`, for which the growth inhibition is 3% (inactive).
As to `Cc1ccc(N)c(S)c1`, the growth inhibition is 15% (inactive).
As to `O=C(O)c1ccccc1NC(=S)c1ccccc1`, the growth inhibition was -3% (inactive).
Same read-out and setting: with `COC(=O)c1ccc(NCC2=CC(=O)C=CC2=O)cc1O` the figure was 77% (active); with `NC(N)=N/N=C\c1c2ccccc2cc2ccccc12`, -34% (inactive); with `COC(=O)CSSCc1ccc([N+](=O)[O-])cc1`, 16% (inactive).
Turning to `CCS(=O)(=O)c1ccc(/C=C/C=N/NC(=S)NCC(C)C)cc1`, the growth inhibition was -2% (inactive).
Consider `N#CC(C(=O)Nc1ccccc1)C1=C(Cl)C(=O)c2ccccc2C1=O` (stereo not drawn), for which the growth inhibition is 98% (active).
Turning to `C[C@H](CCC(=O)NN)[C@H]1CC[C@H]2[C@@H]3CC[C@@H]4C[C@H](O)CC[C@]4(C)[C@H]3CC[C@]12C`, the growth inhibition was 1% (inactive).
For the compound `CC[n+]1ccc2c(C)c3[nH]c4ccc(O)cc4c3c(C)c2c1`, the growth inhibition is -16% (inactive).

Staying with this test, now noted: S. cerevisiae mgt1 mutant growth inhibition; at 33.0 µM; hits give high values.
As for `CCCc1cc(C(=O)OCC)cc(CCC)c1O`, the growth inhibition was -12% (inactive).
On to `CC(C)[N+]([O-])(CCCNc1c2ccccc2nc2cccc([N+](=O)[O-])c12)C(C)C`, for which the growth inhibition was 90% (active).
Take `COc1cc2c3c(cccc3c1)C(=O)N(CCN(C)C)C2=O`: the growth inhibition was -23% (inactive).
On the same count and under the same terms, with `NC(=O)NN=C(CS)CS` the figure was 12% (inactive).
`Cc1ccc(NC(=O)/C(Cl)=C(\Cl)C(=O)O)cc1C`: the growth inhibition is 99% (active).
Consider `CCN(CC)CC[n+]1ccc2c(C)c3[nH]c4ccc(O)cc4c3c(C)c2c1`, for which the growth inhibition was 3% (inactive).
For `CC(CC(C)(C)[N+](C)(C)C)[N+](C)(C)C` (stereo not drawn), the growth inhibition is 1% (inactive).
As to `COc1ccc(OC)c2cc3ccccc3cc12`, the growth inhibition is 18% (inactive).
On the same count and under the same terms, with `Nc1ncncc1C(C1=C(O)COC1=O)C1=C(O)COC1=O` the figure was -2% (inactive); with `CSC1=NNC(SC)=NN1`, 83% (active); with `Cc1c(Cl)ccc2c1S(=O)(=O)c1cccc(Cl)c1-2`, -5% (inactive).
With `[O-][n+]1c2ccc(O)cc2nc2ccc(Cl)cc21`, the growth inhibition was 65% (inactive).
On to `COc1ccc2ccc3ccccc3c2c1C=O`, for which the growth inhibition was -5% (inactive).
Regarding `Nc1ccc2c(c1)C(=O)c1cccc(N)c1C2=O`, the growth inhibition is 63% (inactive).
Turning to `O=C(c1ccc(Cl)cc1Cl)C(Cl)Cl`, the growth inhibition is 68% (inactive).
Turning to `COc1cc(C(=O)/C=C/c2ccccc2O)ccc1O`, the growth inhibition was 99% (active).
Turning to `O=Cc1cccc2ccc3ccccc3c12`, the growth inhibition was 32% (inactive).
For the compound `O=C(Nc1ccc(Cl)cc1)OCC#CCCl`, the growth inhibition is 98% (active).
As to `Cn1ccnc1Oc1ccc(Cl)cc1`, the growth inhibition was 15% (inactive).
Regarding `c1ccc2c(c1)C(=NCCCN1CCCCCC1)c1cccn1-2`, the growth inhibition was 3% (inactive).
Still for that read-out and setting: with `C/C(=N\O)C1CC2C=C(C#N)C1N(Cc1ccccc1)C2` (stereo not drawn) the figure was -3% (inactive); with `O=[N+]([O-])C(=C(Sc1ccccc1)Sc1ccccc1)C(Cl)=C(Cl)Cl`, 59% (inactive); with `CCCCCCCCCC/C=C\C(=O)O`, -9% (inactive).
With `COc1ccc(N=C2C(=O)Nc3ccc(Br)cc32)cc1`, the growth inhibition was 2% (inactive).
With `COc1ccccc1C(=O)OCC1CCCN2CCCCC12` (stereo not drawn), the growth inhibition is 91% (active).
Still for that read-out and setting: for `CC(C)(Br)C(=O)/C=C/c1ccc(Cl)c(Cl)c1` the value was 0% (inactive).
The same measure, in the same setting: with `Nc1ccccc1CC(O)C(=O)O` (stereo not drawn) the figure was 74% (active).
Take `CC(=O)N/N=C/C(C)(C)C(C)(C)/C=N/NC(C)=O`: the growth inhibition was -5% (inactive).
Turning to `CN(C)c1nc2sc3c(c2c(=O)o1)CCCC3`, the growth inhibition is 16% (inactive).
On the same count and under the same terms, with `CC(C)OC(=O)Oc1ccccc1OC(=O)OC(C)C` the figure was 2% (inactive).
Turning to `Cc1ccc(N)c(S)c1`, the growth inhibition was 98% (active).
On to `O=C(O)c1ccccc1NC(=S)c1ccccc1`, for which the growth inhibition is 18% (inactive).
With `COC(=O)c1ccc(NCC2=CC(=O)C=CC2=O)cc1O`, the growth inhibition is 97% (active).
`NC(N)=N/N=C\c1c2ccccc2cc2ccccc12`: the growth inhibition is 3% (inactive).
`COC(=O)CSSCc1ccc([N+](=O)[O-])cc1`: the growth inhibition was 44% (inactive).
The same measure, in the same setting: for `CCS(=O)(=O)c1ccc(/C=C/C=N/NC(=S)NCC(C)C)cc1` the value was 5% (inactive); for `N#CC(C(=O)Nc1ccccc1)C1=C(Cl)C(=O)c2ccccc2C1=O` (stereo not drawn), 97% (active).
As to `C[C@H](CCC(=O)NN)[C@H]1CC[C@H]2[C@@H]3CC[C@@H]4C[C@H](O)CC[C@]4(C)[C@H]3CC[C@]12C`, the growth inhibition was -1% (inactive).
For the compound `CC[n+]1ccc2c(C)c3[nH]c4ccc(O)cc4c3c(C)c2c1`, the growth inhibition was -5% (inactive).
